Records with an inconclusive call do not appear. Where a call stands in place of a potency, no number is given. Activity calls are given as the source filed them. Calls come from the whole dose curve; as a rule, active = well fitted inhibition curve with a large enough effect; inconclusive = small, poorly fitted or top-dose-only effect; inactive = no such curve, though single readings can be large or run the other way.
These molecules were tested against Rap guanine nucleotide exchange factor 4 (Homo sapiens) (UniProt Q8WZA2) (assay: Confirmatory qHTS for antagonist of cAMP-regulated guanine nucleotide exchange factor 4 (EPAC2) (AID 1645885; note: nearly all actives have a fitted effect of over 25% in size)). Conditions: EPAC2 Rap1B-BODIPY-GDP exchange fluorescence, biochemical; series mostly up to 12.7 µM.
Chain of Rap guanine nucleotide exchange factor 4 (Homo sapiens) (Q8WZA2 whole entry, looked up): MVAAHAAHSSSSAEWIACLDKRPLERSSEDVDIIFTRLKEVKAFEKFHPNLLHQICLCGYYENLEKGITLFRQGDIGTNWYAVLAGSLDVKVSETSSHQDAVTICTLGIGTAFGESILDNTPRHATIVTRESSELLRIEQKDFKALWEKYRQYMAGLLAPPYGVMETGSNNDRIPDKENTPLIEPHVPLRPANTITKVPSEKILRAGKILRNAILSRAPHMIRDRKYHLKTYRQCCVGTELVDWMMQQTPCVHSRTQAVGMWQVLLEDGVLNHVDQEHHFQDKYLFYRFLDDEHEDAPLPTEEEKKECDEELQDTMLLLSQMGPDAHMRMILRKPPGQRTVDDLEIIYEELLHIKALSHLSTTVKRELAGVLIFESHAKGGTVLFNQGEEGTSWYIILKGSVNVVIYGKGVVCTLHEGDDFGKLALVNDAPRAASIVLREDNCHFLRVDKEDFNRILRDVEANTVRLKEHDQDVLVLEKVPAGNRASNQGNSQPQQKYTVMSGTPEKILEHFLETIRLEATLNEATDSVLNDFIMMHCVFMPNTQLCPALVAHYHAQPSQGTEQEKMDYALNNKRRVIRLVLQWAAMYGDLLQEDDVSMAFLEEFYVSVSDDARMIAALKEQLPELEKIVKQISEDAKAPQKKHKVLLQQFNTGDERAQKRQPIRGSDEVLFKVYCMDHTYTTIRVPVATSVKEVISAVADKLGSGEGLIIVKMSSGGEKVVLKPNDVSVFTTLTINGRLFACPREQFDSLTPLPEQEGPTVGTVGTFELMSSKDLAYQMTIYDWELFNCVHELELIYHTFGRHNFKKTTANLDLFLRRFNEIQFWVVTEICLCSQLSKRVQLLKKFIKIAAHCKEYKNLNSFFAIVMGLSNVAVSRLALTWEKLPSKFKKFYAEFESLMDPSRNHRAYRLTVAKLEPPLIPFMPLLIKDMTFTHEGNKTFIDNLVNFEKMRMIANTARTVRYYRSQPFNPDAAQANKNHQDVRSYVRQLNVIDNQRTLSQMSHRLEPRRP
With `COc1ccc(OC)c(CNC(=O)CCCc2cn(C)c3ccccc23)c1` the Potency was “inactive”. `Oc1ccc(NCc2cccc(OCc3ccccc3)c2)cc1` was tested, and the Potency was “inactive”. With `CCc1nc2c(OCCC3CCCCC3)cccn2c1N(C)C(=O)c1ccc(C)cc1` the Potency was “inactive”. In the case of `O=C(Nc1cccc(F)c1)c1ccc(-c2cccnc2)c2ccoc12`, the Potency is reported as “inactive”. In the case of `O=C(/C=C/c1ccco1)Nc1cccc2cccnc12`, the Potency is reported as “inactive”. With `Cc1cccc(C)c1NC(=O)Cn1c(=O)n(Cc2ccc(C(=O)NCc3ccco3)cc2)c(=O)c2sccc21` the Potency was “inactive”. With `CCc1ccccc1OCC(=O)NCC1COc2ccccc2O1` (stereo not drawn) the Potency was “inactive”. With `Cc1occc1-c1nnc(SCC(=O)c2cc3ccccc3oc2=O)o1` the Potency was “inactive”. With `Cc1ccc(C(=O)N2CCc3cc(CNC(=O)CSc4ccccc4)ccc32)cc1` the Potency was “inactive”. In the case of `COCCCn1c(=O)/c(=C\c2ccccc2OC(C)C)s/c1=C(/C#N)C(=O)Nc1ccc(C(=O)O)cc1`, the Potency is reported as “inactive”. `N#CCCN(CCC#N)S(=O)(=O)c1ccc(C(=O)Nc2nnc(C3=COCCO3)o2)cc1` was tested, and the Potency was “inactive”. For `COc1ccc(C2C=C(c3ccc(Br)cc3)Nc3nnnn32)c(OC)c1` (stereo not drawn), the Potency was “inactive”. `Oc1ccc(Cc2ccc(Cl)cc2)c(O)c1` was tested, and the Potency was “inactive”. For `N#Cc1c(NC(=O)CSc2ncnc3sccc23)oc(-c2ccco2)c1-c1ccco1`, the Potency was 84.9 µM (active). For `COc1ccccc1[C@]1(C)ON(c2ccccc2C(F)(F)F)C1=O`, the Potency was “inactive”. In the case of `Cc1cccc(NC(=O)CN2C(=O)N/C(=C\c3ccccc3OCc3ccc(C(=O)O)cc3)C2=O)c1`, the Potency is reported as “inactive”. With `O=C1Cc2ccccc2C(=O)N1` the Potency was “inactive”. For `COc1ccc(Oc2cn[nH]c2-c2ccc(OC)cc2O)cc1`, the Potency was “inactive”.

— PubChem BioAssay (NCATS)
Potency is the fitted concentration of half-maximal effect.
